Source: PubChem BioAssay (NCATS)
Records with an inconclusive call do not appear. Active and inactive are the calls of the source. Calls come from the whole dose curve; as a rule, active = well fitted inhibition curve with a large enough effect; inconclusive = small, poorly fitted or top-dose-only effect; inactive = flat fitted curve, though single readings scatter.

What was measured:
Test in all cases: qHTS profiling for inhibitors of Plasmodium falciparum proliferation (AID 504749); note: nearly all actives have a fitted effect of over 60% in size
AA1029 = conditions: P. falciparum in erythrocytes, SYBR Green DNA, 72 h; series mostly up to 28.7 µM
Method in brief: (§1)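 Parasite proliferation within erythrocytes, 72 h exposure. Endpoint: SYBR Green I fluorescence after overnight lysis at room temperature. Controls: 0.29 uM artemisinin, DMSO.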

AS120 = conditions: P. falciparum in erythrocytes, SYBR Green DNA, 72 h; series mostly up to 28.7 µM
Method in brief: as §1

CP185 = conditions: P. falciparum in erythrocytes, SYBR Green DNA, 72 h; series mostly up to 28.7 µM
Method in brief: as §1

CP191 = conditions: P. falciparum in erythrocytes, SYBR Green DNA, 72 h; series mostly up to 28.7 µM
Method in brief: as §1

CP201 = conditions: P. falciparum in erythrocytes, SYBR Green DNA, 72 h; series mostly up to 28.7 µM
Method in brief: as §1

CP215 = conditions: P. falciparum in erythrocytes, SYBR Green DNA, 72 h; series mostly up to 28.7 µM
Method in brief: as §1

CP237 = conditions: P. falciparum in erythrocytes, SYBR Green DNA, 72 h; series mostly up to 28.7 µM
Method in brief: as §1

CP238 = conditions: P. falciparum in erythrocytes, SYBR Green DNA, 72 h; series mostly up to 28.7 µM
Method in brief: as §1

CP291 = conditions: P. falciparum in erythrocytes, SYBR Green DNA, 72 h; series mostly up to 28.7 µM
Method in brief: as §1

CP305 = conditions: P. falciparum in erythrocytes, SYBR Green DNA, 72 h; series mostly up to 28.7 µM
Method in brief: as §1

CP315 = conditions: P. falciparum in erythrocytes, SYBR Green DNA, 72 h; series mostly up to 28.7 µM
Method in brief: as §1

CP325 = conditions: P. falciparum in erythrocytes, SYBR Green DNA, 72 h; series mostly up to 28.7 µM
Method in brief: as §1

CP329 = conditions: P. falciparum in erythrocytes, SYBR Green DNA, 72 h; series mostly up to 28.7 µM
Method in brief: as §1

DIV17 = conditions: P. falciparum in erythrocytes, SYBR Green DNA, 72 h; series mostly up to 28.7 µM
Method in brief: as §1

DIV30 = conditions: P. falciparum in erythrocytes, SYBR Green DNA, 72 h; series mostly up to 28.7 µM
Method in brief: as §1

GB4 = conditions: P. falciparum in erythrocytes, SYBR Green DNA, 72 h; series mostly up to 28.7 µM
Method in brief: as §1

P93_24 = conditions: P. falciparum in erythrocytes, SYBR Green DNA, 72 h; series mostly up to 28.7 µM
Method in brief: as §1

P94_40 = conditions: P. falciparum in erythrocytes, SYBR Green DNA, 72 h; series mostly up to 28.7 µM
Method in brief: as §1

TAB165 = conditions: P. falciparum in erythrocytes, SYBR Green DNA, 72 h; series mostly up to 28.7 µM
Method in brief: as §1

TAB109 = conditions: P. falciparum in erythrocytes, SYBR Green DNA, 72 h; series mostly up to 12.8 µM
Method in brief: as §1

Measured: Potency

C#CCN(C)[C@@H](C)Cc1ccccc1
not listed: TAB109
inactive: all other assays above

CN(C)C(=O)Oc1cc(OC(=O)N(C)C)cc([C@@H](O)CNC(C)(C)C)c1
inactive: all assays above

CNC[C@H](O)c1ccc(O)cc1
inactive: all assays above

CC[C@@H]1[C@@H]2C[C@H]3[C@H]4N(C)c5ccccc5[C@@]45C[C@@H]([C@@H]2[C@@H]5O)N3[C@H]1O
not listed: AS120 | CP215 | CP237 | DIV17 | P93_24 | P94_40
inactive: all other assays above

C[C@H]1CN(C2CCC(C#N)(c3ccc(F)cc3)CC2)CC[C@@]1(C(=O)O)c1ccccc1 (some centres not stated)
inactive: all assays above

NCC[C@H](O)C(=O)N[C@H]1C[C@@H](N)[C@@H](O[C@H]2O[C@@H](CN)[C@@H](O)[C@@H](O)[C@@H]2N)[C@@H](O[C@H]2O[C@@H](CO)[C@@H](O)[C@@H]2O)[C@@H]1O
inactive: all assays above

C[N+]1(C)[C@@H]2CC[C@H]1CC(OC(=O)[C@@H](CO)c1ccccc1)C2 (some centres not stated)
not listed: CP315
inactive: all other assays above

CC(C)N(CC[C@@](C(N)=O)(c1ccccc1)c1ccccn1)C(C)C
not listed: GB4
inactive: all other assays above

CC(=O)OCC(=O)[C@@H]1CC[C@H]2[C@H]3CC[C@H]4C[C@@H](O)CC[C@]4(C)[C@@H]3C(=O)C[C@@]12C
inactive: all assays above

C[C@@]12CCC(=O)C=C1C=C[C@H]1[C@H]3CC[C@](O)(CCC(=O)O)[C@]3(C)CC[C@@H]12
not listed: DIV17 | GB4 | P93_24 | TAB165
inactive: all other assays above

CC[C@@]1(c2ccc(N)cc2)CCC(=O)NC1=O
inactive: all assays above

CCN[C@]1(c2cccs2)CCCCC1=O
not listed: CP237 | GB4 | P94_40
inactive: all other assays above

CN(C)[C@@H]1C(=O)C(C(N)=O)=C(O)[C@]2(O)C(=O)C3=C(O)c4c(O)ccc(Cl)c4[C@](C)(O)[C@H]3C[C@@H]12
not listed: CP191 | CP291
inactive: all other assays above
